This note sets out measurements from the supplement of paper PMC11417369.

In all, about 25,000 sequences were measured (“ln(normalized median fluorescence intensity)”: median about 9.7, highest 2% from about 11 on). Many of the other results were omitted from the sample, so the highest values are more common in it than they were.

The test system of the test is PfAP2-HC AP2 domain (GST-tagged). Nature of the test: gcPBM binding intensity (ln(normalized median fluorescence intensity)); higher = stronger DNA binding. A digest of the protocol:
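Alexa488 anti-GST antibody, scanned at 488 nm, detected GST-tagged P. falciparum DNA-binding domains that had been expressed in E. coli and incubated for 1 h on an Agilent 4 × 180k array. The array carried primer-extended double-stranded 36-bp intergenic genomic probes and negative controls. Binding intensity is the highest Masliner-normalised natural-log median intensity across replicate spots of either orientation of each probe.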
As for “CTTATATTAAGTATTACACACATATATATAAATGCA [CACACA_site4581]”, the “gcPBM binding intensity (ln)” value was found to be 9.65.

Take “TATATAAATAAACACACACACACCTTATAATTATTA [CACACA_site9345]”: the “gcPBM binding intensity (ln)” value is 10.5.

“GGATGTATTTATATGTGTATGTGTTTGGAAATATGT [XGTACX_negctrl_site99]”: the “gcPBM binding intensity (ln)” value turned out to be 9.85.

Consider “ACCATATAAATAAACACACACACACCGATATATATA [CACACA_site5310]”, for which the “gcPBM binding intensity (ln)” value turned out to be 10.6.

As to “ACATCAAGCAGACACACACACACACGCACACGCACA [CACACA_site6309]”, the “gcPBM binding intensity (ln)” value stood at 11.2.

“TTTTCTAAAGTAAGTTAAGATATGCAAAAAAAAGAA [GTGCAC_negctrl_site242]”: the “gcPBM binding intensity (ln)” value is 9.62.

Turning to “TATAATATTAATGACTGTACTCATACGTATATTTAT [XGTACX_site5493]”, the “gcPBM binding intensity (ln)” value was determined as 9.76.

Consider “AAAATATAATATATTACACACATATATTTTATAAGT [CACACA_site668]”, for which the “gcPBM binding intensity (ln)” value was 9.82.

Consider “ATACACAAAATTATTAAATCAATAAATATATGGTTT [CACACA_negctrl_site353]”, for which the “gcPBM binding intensity (ln)” value is 9.57.

In the case of “TAATAAATAAGACACACACACATATATATATATTAT [CACACA_site1389]”, the “gcPBM binding intensity (ln)” value was 10.3.

For “ATATAAAAAAATAATAAATAAATAAAAAGATTTCTT [XGTACX_negctrl_site110]”, the “gcPBM binding intensity (ln)” value amounted to 9.65.

Consider “TTTGGTTATATTTAAAAAAGACTAATGAAAATTAAA [XGTACX_negctrl_site526]”, for which the “gcPBM binding intensity (ln)” value was 9.35.

For the sequence “CATACACATAGACACACACACATATATACCTATATA [CACACA_site6644]”, the “gcPBM binding intensity (ln)” value stood at 10.8.

Take “AAAAAAAAAAAACACACACACATAGACCTCCAATAG [CACACA_site3562]”: the “gcPBM binding intensity (ln)” value amounted to 10.3.

As for “TGTTTTTAAAAAAAAAAAAAATCACACCGGCAGGTA [CACACA_negctrl_site1437]”, the “gcPBM binding intensity (ln)” value turned out to be 9.49.

Turning to “CAAGCACCCAGACACACACACACACCCACACCCACA [CACACA_site369]”, the “gcPBM binding intensity (ln)” value was 11.2.

Take “TTAAAATTTTTCAAAAGTACATAAATAATATATATT [XGTACX_site4694]”: the “gcPBM binding intensity (ln)” value stood at 9.32.

“GATATGTTTTCCTAGGTTCATGATGATAGGTAGTTT [XGTACX_negctrl_site217]”: the “gcPBM binding intensity (ln)” value was 9.83.

In the case of “AAAACAAACGGACACACACACATATATATATATATA [CACACA_site5924]”, the “gcPBM binding intensity (ln)” value turned out to be 10.5.

As to “AGCCACTTAAAATACACACACACCAAAAAAAAAAAA [CACACA_site5497]”, the “gcPBM binding intensity (ln)” value turned out to be 10.2.

Take “ATTATGCACCAACACACACACACACTCCTAAAAAAT [CACACA_site8822]”: the “gcPBM binding intensity (ln)” value came out at 11.

On to “TATATACACCCACATACACACAAATAAAAAAACACC [CACACA_site3414]”, for which the “gcPBM binding intensity (ln)” value was found to be 10.5.

Take “TTTTTATAATGATACATATATTATTTTATTCTTAAT [CACACA_negctrl_site124]”: the “gcPBM binding intensity (ln)” value is 9.54.

On to “CCATAAAAAGGATACACACACACACCGACATATATA [CACACA_site4653]”, for which the “gcPBM binding intensity (ln)” value came out at 10.9.

Consider “ATGTTTTATATTTTTTTTTTGTTTGCTTGTTTCCTC [CACACA_negctrl_site870]”, for which the “gcPBM binding intensity (ln)” value amounted to 9.57.

On to “TACACATACCCATACACACGCATAGAAACATACGAA [CACACA_site5212]”, for which the “gcPBM binding intensity (ln)” value is 10.2.

In the case of “CTCAACATATACGTAACACACATATAAATATAAATA [CACACA_site7749]”, the “gcPBM binding intensity (ln)” value worked out at 9.89.

Regarding “AAAAAAAAAAGACACACACACACACGCATATACATA [CACACA_site7289]”, the “gcPBM binding intensity (ln)” value was found to be 10.7.

As for “ATATAGAAAATGCATACACACTTTATATATATATTT [CACACA_site4658]”, the “gcPBM binding intensity (ln)” value worked out at 9.9.

“TAATTTTTTTTAAACACACACATTACATTCAAAAAT [CACACA_site127]”: the “gcPBM binding intensity (ln)” value worked out at 10.1.

For “TATATAAATATACATTGTACTCAACATTTTCATTAA [XGTACX_site3690]”, the “gcPBM binding intensity (ln)” value is 9.62.

Consider “ATTAAAATATAAGTCACACATATATATATATATATA [CACACA_site6145]”, for which the “gcPBM binding intensity (ln)” value worked out at 9.51.

Take “TACAAATATGGACACACACACATATTTATATTTATA [CACACA_site6420]”: the “gcPBM binding intensity (ln)” value came out at 11.

In the case of “ATATATTTATATATTACACACAATATTGTAGACATA [CACACA_site4669]”, the “gcPBM binding intensity (ln)” value was determined as 9.74.

Consider “AATCCTTACGGACACACACACACGAATAAATAAAAA [CACACA_site4422]”, for which the “gcPBM binding intensity (ln)” value is 11.

For “AAATACCTTATATATACACACTATGTTTTTCTTTTT [CACACA_site4792]”, the “gcPBM binding intensity (ln)” value turned out to be 9.97.

For “TAATTAAAATTATTTATAAATTAGTATATTTCTATA [CACACA_negctrl_site663]”, the “gcPBM binding intensity (ln)” value stood at 9.42.

Take “TATAAAAAAAAAAAAAAAAAAAAAAATATATATATA [CACACA_negctrl_site817]”: the “gcPBM binding intensity (ln)” value came out at 9.34.

For the sequence “ATATATTTTTAGCACAGTACAATATAATTAAATATA [XGTACX_site6779]”, the “gcPBM binding intensity (ln)” value was 9.62.

Regarding TGTATGATAACTATAGTGCATTTGGTAATTTTTCCA, the “gcPBM binding intensity (ln)” value came out at 9.51.

On to “AAACCGTGGGAGCACACACACACACCCACCCATATA [CACACA_site332]”, for which the “gcPBM binding intensity (ln)” value was 10.4.

In the case of “ATTATAGACACGCGCACACACAACAAAAAAAAAAAA [CACACA_site9180]”, the “gcPBM binding intensity (ln)” value came to 11.3.

“ATGTATGGAAATTTTACACACAAGAGTAGTTTAAAA [CACACA_site1710]”: the “gcPBM binding intensity (ln)” value was determined as 9.9.

“AAAAAAAAAAAACACACACACAAAAAAAAATATATA [CACACA_site1105]”: the “gcPBM binding intensity (ln)” value came to 11.3.

Take “TATTAAACTGGACACACACACACACCCATATATAAA [CACACA_site4579]”: the “gcPBM binding intensity (ln)” value stood at 11.2.

As to “CCTTTAAGCAAAAACACACACACATATATATATATA [CACACA_site348]”, the “gcPBM binding intensity (ln)” value amounted to 10.

On to “TATACCTATAGACACACACACATAAATAGATATATA [CACACA_site6748]”, for which the “gcPBM binding intensity (ln)” value amounted to 11.1.

With “GGAATAACCAGACACACACACACATATATATATATA [CACACA_site3541]”, the “gcPBM binding intensity (ln)” value worked out at 10.9.

Regarding “AATATTTATAAATTTACACACACACCCGTGAACATA [CACACA_site1910]”, the “gcPBM binding intensity (ln)” value was 10.2.

As for “AACTCACGAGGACACACACACATATATATATATATA [CACACA_site4711]”, the “gcPBM binding intensity (ln)” value was found to be 10.2.

Take “TTTATTTTGTTTTCTTGTACATAAATAATTACATAT [XGTACX_site4227]”: the “gcPBM binding intensity (ln)” value is 9.86.

On to “ATGTTACTCAGACACACACACATAAAAAAACAAAAA [CACACA_site3249]”, for which the “gcPBM binding intensity (ln)” value is 10.4.

Turning to “TGTATCCATATTTGTTCACACACACCCATATTTATA [CACACA_site9190]”, the “gcPBM binding intensity (ln)” value was determined as 10.4.

Consider “TTTAAAAAAAAAAAAAAAAATTAAATGAATTATTAA [CACACA_negctrl_site1121]”, for which the “gcPBM binding intensity (ln)” value came to 8.95.

Turning to “CCAATTCAAATATGCACACAAATTTGAAAACGATTA [CACACA_site3607]”, the “gcPBM binding intensity (ln)” value was 9.71.

Consider “ATTTTATTTTTTAAAGGTACAGTTACAGCTTATATA [XGTACX_site7513]”, for which the “gcPBM binding intensity (ln)” value worked out at 9.51.

For “AATAAATATATATACACACCCATATATATATATATA [CACACA_site2595]”, the “gcPBM binding intensity (ln)” value was determined as 9.63.
